According to the supplement of paper PMC9254222:
Whole data set: some 1,100 compounds, median “Renilla luciferase signal (cell health) relative to plate median” near 0.97, cut for the highest 2% near 1.6. The full list was thinned out, with the highest values kept by preference.

Tested on: HEK293T (UBE3A T485A transfected, BAR Wnt reporter)
Experiment: Renilla luciferase signal (cell health) relative to plate median (fold (linear ratio)); higher = higher Renilla signal
Settings: 24 h
Procedure, shortened: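 HEK293T cells were seeded at 4500 cells/well in white 384-well plates and grown in DMEM with 10% FBS at 37°C and 5% CO2. The cells were transfected using Fugene 6 with a BAR firefly luciferase Wnt reporter, TK-Renilla and an expression plasmid, and four hours later robots added the chemicals at 0.01–100 uM for 24 h before a Dual-Glo luciferase readout. Wnt activity was taken as the firefly/Renilla ratio and cell health as raw Renilla, each median-centred per plate. Values are averages of four biological replicates.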

Structure (SMILES) | Renilla luciferase signal (concentration: 0.1 uM) | Renilla luciferase signal (concentration: 1 uM) | Renilla luciferase signal (concentration: 10 uM) | Renilla luciferase signal (concentration: 100 uM) | Renilla luciferase signal (concentration: 0.01 uM)
CC(C)C1(C)N=C(c2nc3ccccc3cc2C(=O)O)NC1=O (stereo not given) [Imazaquin] | 1.09 | 1.07 | 1.06 | 1.38 | 1.09
ClC1=C(Cl)C2(Cl)C3C4CC(C5OC45)C3C1(Cl)C2(Cl)Cl (stereo not given) [Endrin] | 0.878 | 0.941 | 0.842 | 0.349 | –
CN(C)C(=S)[S-].CN(C)C(=S)[S-].[Zn+2] [Ziram] | 0.814 | 0.726 | 0.999 | 0.0214 | –
O=C(O)c1nc(Cl)ccc1Cl [Clopyralid] | 0.828 | 0.985 | 1 | 1.8 | 0.962
N#Cc1c(Cl)cccc1Cl [Dichlobenil] | 0.853 | 1.03 | 0.992 | 1.96 | 0.873
O=C(O)COc1nc(Cl)c(Cl)cc1Cl [Triclopyr] | 0.979 | 0.95 | 1.02 | 1.84 | 0.99
CCCOc1nn(C(=O)[N-]S(=O)(=O)c2ccccc2C(=O)OC)c(=O)n1C.[Na+] [Propoxycarbazone-sodium] | 1.21 | 1.03 | 0.975 | 1.2 | 1.17
CCCCOC(=O)c1ccccc1C(=O)OCCCC [Dibutyl phthalate] | 1.04 | 1.02 | 1.03 | 0.11 | 1.02
ClC1=C(Cl)C2(Cl)C3C4CC(C5OC45)C3C1(Cl)C2(Cl)Cl (stereo not given) [Dieldrin] | 1.01 | 0.977 | 1.07 | 0.829 | –
COc1ccc(O)c(C(C)(C)C)c1 [2-tert-Butyl-4-methoxyphenol] | 0.947 | 0.971 | 1.22 | 1.03 | –
C=CC1(C)OC(=O)N(c2cc(Cl)cc(Cl)c2)C1=O (stereo not given) [Vinclozolin] | 0.904 | 1.09 | 1.28 | 2.37 | 1.03
ClC(Cl)c1ccccc1 [Benzal chloride] | 1.11 | 0.929 | 1.12 | 1.15 | –
COP(=S)(OC)Oc1nc(Cl)c(Cl)cc1Cl [Chlorpyrifos-methyl] | 1.18 | 1.01 | 1.04 | 0.838 | 1.5
Nc1cnn(-c2ccccc2)c(=O)c1Cl [Chloridazon] | 0.982 | 0.916 | 1.1 | 1.34 | 0.928
Cc1c(F)c(F)c(COC(=O)C2C(/C=C(\Cl)C(F)(F)F)C2(C)C)c(F)c1F (stereo not given) [Tefluthrin] | 0.885 | 1.03 | 0.886 | 1.47 | 0.953
O=C(O)c1cc(Oc2ccc(C(F)(F)F)cc2Cl)ccc1[N+](=O)[O-] [Acifluorfen] | 1.25 | 0.942 | 1.02 | 1.67 | 1.17
